About 530 (0.24%) of roughly 220,000 compounds were called active. What follows is part of a selection rich in actives, with near analogues and random picks from the rest. Potency and affinity values are given separately. Values without a mark were called inactive. Cut-off read from the data, not from the text of the source: active = inhibition above about 13%; inconclusive = no clear call, values can overlap the other calls; inactive = below that.
molecular target: Bifunctional protein GlmU (Mycobacterium tuberculosis (strain ATCC 25618 / H37Rv)) (UniProt P9WMN3); assay: inhibition of mycobacterial GlmU enzyme – biochemical, glucosamine-1-phosphate acetyltransferase (AID 1376);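 note: 0% = complete reaction with vehicle and 100% = reaction without substrate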; conditions: M. tuberculosis GlmU acetyltransferase enzyme assay; active compounds read high;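 tested at 30 µM in the primary screen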
Sequence (P9WMN3 whole entry, looked up): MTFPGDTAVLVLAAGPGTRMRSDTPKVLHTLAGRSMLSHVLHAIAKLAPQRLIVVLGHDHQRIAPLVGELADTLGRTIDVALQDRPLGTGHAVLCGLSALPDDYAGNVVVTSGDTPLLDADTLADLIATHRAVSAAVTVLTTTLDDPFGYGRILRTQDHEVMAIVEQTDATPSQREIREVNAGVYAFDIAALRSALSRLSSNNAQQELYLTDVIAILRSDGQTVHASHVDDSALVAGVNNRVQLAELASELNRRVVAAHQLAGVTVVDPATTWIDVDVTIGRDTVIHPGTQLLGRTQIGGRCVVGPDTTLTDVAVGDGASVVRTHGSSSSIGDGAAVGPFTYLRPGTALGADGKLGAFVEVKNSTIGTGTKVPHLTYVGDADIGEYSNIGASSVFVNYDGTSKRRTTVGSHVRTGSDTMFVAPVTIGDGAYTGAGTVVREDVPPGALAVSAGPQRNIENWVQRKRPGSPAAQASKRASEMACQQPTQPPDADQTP

Row | SMILES | inhibition
1 | Cc1cnc(C)c(N2CCC(C(=O)NCc3ccco3)CC2)n1 | -3.63%
2 | CCc1cccc(CC)c1NC(=O)COC(=O)c1ccccc1-c1nc2ccccc2s1 | -1.43%
3 | CCOC(=O)NC(NCc1ccccc1)(C(F)(F)F)C(F)(F)F | -2.58%
4 | COc1cccc(C2C=C(c3ccc(Br)s3)Nc3ncnn32)c1OC (configuration not stated) | 0.77%
5 | CC(=O)N1N=C(c2cccs2)CC1c1cccs1 (configuration not stated) | -7.39%
6 | O=C(CCN1CCCC1)c1cccs1 | -0.97%
7 | O=C1N=C(N2CCOCC2)S/C1=C1\C(=O)N(Cc2ccccc2)c2ccccc21 | 0.6%
8 | CNC(=O)COC(=O)c1cc2c(s1)CCCC2 | -3.54%
9 | O=C(CCn1c(=O)[nH]c2ccccc2c1=O)N1CC=C(c2ccccc2)CC1 | 1.07%
10 | CC(=O)Nc1ccc(S(=O)(=O)Nc2ccc(=O)n(Cc3ccc(Cl)c(Cl)c3)c2)cc1 | -3.3%
11 | O=C(O)CCCN1C(=O)c2ccc(C(=O)c3cccc([N+](=O)[O-])c3)cc2C1=O | 2.64%
12 | O=C(NC12CC3CC(CC(C3)C1)C2)c1ccccc1 | -3.83%
13 | O=c1oc2ccccc2c(Nc2cccc(O)c2)c1[N+](=O)[O-] | 1.89%
14 | CCOc1ccccc1NC1=C(Cl)C(=O)N(c2ccccc2)C1=O | 0.96%
15 | COc1ccc(NC(=O)/C(Cl)=C(/Cl)S(=O)Cc2ccc(Cl)cc2)cn1 (configuration not stated) | 11.8%
16 | Cc1ccc(N(CC(=O)NCCSCc2ccco2)S(=O)(=O)c2ccc(C)cc2)cc1 | -1.27%
17 | O=C(N1CCN(Cc2ccc3c(c2)OCO3)CC1)C12CC3CC(CC(C3)C1)C2 | 3.26%
18 | CCOc1ccc(N2C(=O)CS/C2=C(\C(Cl)=C(Cl)Cl)[N+](=O)[O-])cc1 | 7.22%
19 | COc1ccc(CCNC(=O)COC(=O)CCC(=O)c2ccc(F)cc2)cc1 | 1.09%
20 | Cc1cc(N2CCC(C(=O)NC3CC3)CC2)nc(-c2ccccc2)n1 | 1.37%
21 | COc1ccc(O)c(/C=N/NC(=S)Nc2cccc(S(=O)(=O)N(C)C)c2)c1 | -8.22%
22 | O=C(/C=C/c1ccco1)Nc1ccccc1N1CCCC1 | -0.88%
23 | CN(CC(=O)Nc1ccc2c(c1)OCO2)S(=O)(=O)c1ccc2c(c1)CCC(=O)N2 | 2.93%
24 | Cn1nccc1NC(=O)c1nccnc1C(=O)O | -4.84%
25 | Cc1cc(C)cc(C(=O)N2CCN=C2c2ccccc2)c1 | 13.7% (active)

Row | SMILES | inhibition
26 | Cc1oc2c(O)c(O)ccc2c(=O)c1-c1cnn(-c2ccccc2)c1 | 15% (active)
27 | CC(C)C/C=C1\CCc2c([nH]c3ccccc23)C1=O | -1.01%
28 | CC(=O)Nc1ccc(NC(=O)CCCSc2nc3ccccc3[nH]2)cc1 | -7.79%
29 | COCCNC(=O)C1c2ccccc2C(=O)N(CCOC)C1c1ccc(F)cc1 (configuration not stated) | 1.96%
30 | O=C(NNC(=S)NC(=O)c1cccnc1)c1ccc(F)cc1 | 13.5% (active)
31 | CCN(CC)c1ccc(/C=c2\sc3nc4ccccc4n3c2=O)c(O)c1 | -2.52%
32 | O=c1[nH]c(=O)n(-c2cccc3ccccc23)c(O)c1/C=N/N1CCCCC1c1cccnc1 (configuration not stated) | -5.46%
33 | CC1CCc2ccc(F)cc2N1S(=O)(=O)c1cccs1 (configuration not stated) | 3.23%
34 | COc1cc2c(cc1OC)C(c1ccccc1O)N(C1CC(=O)N(c3ccccc3)C1=O)CC2 (configuration not stated) | 2.68%
35 | O=C(O)CC(C(=O)Nc1ccc(Cl)c(Cl)c1)C1CCCO1 (configuration not stated) | 5.87%
36 | Cc1nnc(Sc2cc(NCCO)c([N+](=O)[O-])c3nonc23)s1 | 1.7%
37 | Cc1noc(NS(=O)(=O)c2ccc(N/C=C\C(=O)c3cccs3)cc2)c1C | 13.3% (active)
38 | CCCCCCCCCCCC(=O)N/N=C/c1ccco1 | 2.22%
39 | COc1ccc2c(c1)CCc1c(C(=O)N3CCOCC3)noc1-2 | 13.8% (active)
40 | CC1CN=C(NCCc2ccccc2)S1 (configuration not stated) | -5.97%
41 | COc1ccc(-c2nc3scc(-c4ccccc4)n3n2)cc1 | 5.16%
42 | COC(=O)c1ccc(S(=O)(=O)N2CCC(O)CC2)n1C | -2.92%
43 | COc1ccc(S(=O)(=O)NNC(=O)c2csc(-n3nc(C)cc3C(F)(F)F)n2)cc1OC | 2.2%
44 | O=C/C(=C\Nc1ccc(Cl)cn1)c1nc2ccccc2o1 | 0.28%
45 | CC(C)OC(=O)CSc1nc(N)c(C#N)c(-c2ccco2)c1C#N | -3.1%
46 | Cc1cccc(N2CCN(C(=O)N3CCCCC3)CC2)c1C | 4.08%
47 | O=C(O)c1cccc(N/N=C/c2cccs2)c1 | 4.35%
48 | CCOc1cc(CNCc2cccs2)ccc1OCC(=O)NC(C)(C)C | 4.39%
49 | O=C(OCC(=O)N1CCN(C(=O)c2ccco2)CC1)c1ccccc1C(=O)c1ccccc1 | 0.58%
50 | Nc1c(C(=O)O)ccc2c1C(=O)c1ccccc1C2=O | 5.83%

Row | SMILES | inhibition
51 | CC1=C(C(=O)Nc2ccccc2)C(c2cccs2)n2nnnc2N1 (configuration not stated) | -3.97%
52 | O=C1c2cccnc2C(=O)N1C1CCCCC1 | 6.11%
53 | CCOc1ccc(NS(=O)(=O)c2ccc3[nH]c(=O)cc(C(=O)O)c3c2)cc1 | 5.18%
54 | O=C(O)C1Nc2c(O)cc(Cl)c([N+](=O)[O-])c2C2C=CCC12 (configuration not stated) | 65% (active)
55 | O=C1N/C(=C/c2cccn2-c2ccc(F)cc2)C(=O)N1Cc1ccccc1 | -0.61%
56 | COc1ccc(CN2C(=O)/C(=C/c3ccc(-c4ccc(Cl)c(C(=O)O)c4)o3)SC2=S)cc1 | 9.33%
57 | CCn1c(C)nc2cc(C(=O)N/N=C/c3cccc(OC)c3O)ccc21 | 1.22%
58 | COc1ccc(F)cc1S(=O)(=O)Nc1ccc2c(c1)OCO2 | 14.9% (active)
59 | CCCCCNC(=O)c1cc(S(=O)(=O)N2CCCC2)ccc1F | 0.96%
60 | O=C(Nc1cccc(S(=O)(=O)N2CCOCC2)c1)c1ccc(Cl)c([N+](=O)[O-])c1 | -7.13%
61 | O=C(Nc1ccc2nc(-c3ccco3)c(-c3ccco3)nc2c1)N1CCN(c2ccccn2)CC1 | 12.6%
62 | CCCCOc1nc2ccccc2nc1C(C#N)S(=O)(=O)c1ccccc1 (configuration not stated) | 3.84%
63 | Cc1ccc2c(c1)C1C=CCC1C(C(=O)NCCCN1CCOCC1)N2 (configuration not stated) | 3.8%
64 | COc1ccc2cc3cc(C(=O)NCCN4CCc5ccccc5C4)sc3nc2c1 | 4.04%
65 | N=C1/C(=C\c2ccc(-c3cc(Cl)cc(Cl)c3)o2)C(=O)N=C2SC=C(c3ccccc3)N12 | -7.2%
66 | O=C(c1nnsc1S(=O)(=O)c1ccc(Cl)cc1)N1CCOCC1 | 0.93%
67 | CC(Nc1nc(-c2ccc3c(c2)NC(=O)CO3)cs1)c1ccccc1 (configuration not stated) | -7.09%
68 | COCCCNC(=O)/C(C#N)=C/c1ccc(OCC(=O)O)c(OC)c1 | 13.8% (active)
69 | COc1ccc(S(=O)(=O)N(C)CC(=O)Nc2ccc3c(c2)OCO3)cc1OC | -3.21%
70 | CC(=C\c1ccccc1)/C=C1/SC(=S)N(C(C(=O)O)C(C)C)C1=O (configuration not stated) | 5.39%
71 | O=C1NN(c2ccc(Cl)cc2)C(=O)/C1=C\c1ccc(-c2cccc(C(=O)O)c2)o1 | 30.9% (active)
72 | CN1CCN(C(=O)C2=C[C@@H](C3CCCCC3)C[C@@H](OCc3ccc(CO)cc3)O2)CC1 | 0.67%
73 | CCc1cccc(C)c1NC(=S)N(CCN(C)C)C(C)c1ccco1 (configuration not stated) | -1.5%
74 | CCc1ccc(-n2c(SCC(=O)N3CCC(C(=O)O)CC3)nnc2-c2ccncc2)cc1 | 14.8% (active)
75 | COc1ccc(C(=O)Nc2cccc(OC)c2)cc1 | 6.57%

Row | SMILES | inhibition
76 | CC1(C)C(=O)OC(c2ccccc2)C2(CCCC2)C1=O (configuration not stated) | -6.73%
77 | CCCCNC(=O)Oc1cc(CCl)on1 | -3.53%
78 | Cc1occc1C(=O)N/N=C/c1cnn(C)c1C | 0.23%
79 | COc1ccc(C(=O)O)c(O)c1 | 1.05%
80 | O=C(NCCC1CC1(Cl)Cl)Nc1ccccc1 (configuration not stated) | 2.82%
81 | O=C(/C=C/c1ccccc1)c1c(O)n(CCc2ccccc2)c(=O)[nH]c1=O | 1.89%
82 | CC(C(=O)NN)n1nnc(N2CCOCC2)n1 (configuration not stated) | -4.73%
83 | O=C(O)C(c1ccccc1)C(c1ccccc1)c1ccccc1 (configuration not stated) | 2.54%
84 | CC(C)CC(OC(=O)c1ccco1)C(=O)NC1CCCCC1 (configuration not stated) | 14.8% (active)
85 | Cc1ccc(NC(=O)CN2C(=O)S/C(=C\c3ccc(-c4cccc(C(=O)O)c4C)o3)C2=O)cc1C | 15.4% (active)
86 | O=c1/c(=C\c2ccc(O)cc2)sc2n1C(c1ccccc1)C(c1ccccc1)=NN=2 (configuration not stated) | 15.3% (active)
87 | Cc1c(-c2ccco2)[n+](=O)c2c(n1[O-])CCCCC2 | 3.97%
88 | O=C(COC(=O)C12CC3CC(CC(C3)C1)C2)NCCc1ccccc1 | 5.26%
89 | COc1cc2c(cc1OC)C(SC)=NC1(CCCC1)C2 | 2.45%
90 | O=C(O)c1cccc(-n2cccc2/C=C2\NC(=O)N(Cc3ccc(F)cc3)C2=O)c1 | 13.9% (active)
91 | O=C1CCCC(O)=C1N=Nc1ccc(Cl)c(Cl)c1 | 0.41%
92 | O=C(CCC(=O)c1cccs1)Nc1nnc(C2CC2)s1 | 2.51%
93 | Cc1ccc(C(=O)/C=C\Nc2ccc(C)c(C)c2)cc1 | -4.99%
94 | CCC(C)N(CCNC(=O)CC1Oc2ccc(C)cc2NC1=O)C1CCCCC1 (configuration not stated) | 4.05%
95 | CC1CC(C)CN(C(=O)Cn2c(=O)n(CCCCC(=O)NCc3ccco3)c(=O)c3ccccc32)C1 (configuration not stated) | 4.18%
96 | CCOc1ccc(NC(=O)Nc2cc(C(C)C)c(O)cc2C)cc1 | 1.34%
97 | O=[N+]([O-])c1ccc(Cl)c2c1C1C=CCC1C(c1ccccn1)N2 (configuration not stated) | 3.42%

From PubChem BioAssay AID1376 (SRMLSC, 2008)
